Cav3 T inh: blocks human Cav3.2 T-type calcium channel; O95180; Cav3.2-expressing cells, Fluo-4 calcium fluorescence FDSS; active compounds read low; B-score at 10 µM; 4% of 100,000 active; AID 449739;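 active means single-dose well whose peak fluorescence ratio is a statistical outlier from its plate by either plate-standardised score or position-corrected B-score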
PLAP activator: human PLAP activation | P05187 | 1.2% of 96,000 active | activation fold at 20 µM | AID 696 | purified PLAP enzyme, luminescent substrate read-out; active compounds read high; in the data active means activation fold above about 2
DAT uptake mod: modulates human dopamine transporter uptake under cocaine; LLC-PK1 hDAT cells, [14C]-dopamine uptake with cocaine IC80; actives deviate in either direction; B-score at 10 µM; AID 449768; 1.3% of 110,000 active;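 active means Z score or B-score, a plate-position-corrected score, falls beyond the plate's 99.7% confidence bounds, in either direction; inactive means both scores lie inside the 99.7% bounds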;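 further: scored against the spread of the other compound wells on the same plate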
Target sequence (Q01959 whole entry, looked up): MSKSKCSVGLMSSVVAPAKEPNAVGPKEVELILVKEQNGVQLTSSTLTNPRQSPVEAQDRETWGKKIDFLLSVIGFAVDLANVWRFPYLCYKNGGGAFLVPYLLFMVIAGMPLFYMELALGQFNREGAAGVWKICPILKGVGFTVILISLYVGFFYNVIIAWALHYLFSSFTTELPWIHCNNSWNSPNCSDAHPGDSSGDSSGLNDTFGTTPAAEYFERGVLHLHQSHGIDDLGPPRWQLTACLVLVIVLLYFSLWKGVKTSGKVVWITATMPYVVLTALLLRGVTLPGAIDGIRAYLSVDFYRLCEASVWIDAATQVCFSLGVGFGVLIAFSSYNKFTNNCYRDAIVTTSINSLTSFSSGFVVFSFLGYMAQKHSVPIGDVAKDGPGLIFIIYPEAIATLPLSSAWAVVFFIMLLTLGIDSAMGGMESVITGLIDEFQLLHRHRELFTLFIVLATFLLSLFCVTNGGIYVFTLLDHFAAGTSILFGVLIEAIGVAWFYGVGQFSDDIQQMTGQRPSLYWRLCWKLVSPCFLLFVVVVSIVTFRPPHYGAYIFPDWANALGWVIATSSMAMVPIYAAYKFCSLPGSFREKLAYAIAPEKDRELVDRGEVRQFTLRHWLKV
PostGolgi ctrl: inhibits growth of the yeast control strain. efflux-deficient yeast background strain, growth absorbance A615, 16 h. inhibition, % at 10 µM. 5% of 98,000 active
PostGolgi yeast: growth inhibition of a yeast mutant, post-Golgi transport screen; post-Golgi transport phenotypic cell assay; inhibition, % at 10 µM; 0.9% of 98,000 active; AID 739;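 further: yeast cells grown in 1536-well plates; yeast grown about 18 h at 30C before absorbance read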
* marks the source's active call; other numbers are inactive results; · = not tested or not shown. A selection: hits, their analogues and other compounds. The true share with any hit is near 9.6%. Unless noted, no stated cut-off is given here; in the data, active means inhibition above about 30%; inactive means the rest.

SMILES | Cav3 T inh | PLAP activator | DAT uptake mod | PostGolgi ctrl | PostGolgi yeast
CCCCOc1ccc(/C=N/NC(=S)Nc2cc(C)ccc2C)cc1 | 0.283 | 1.2 | 0.208 | 5.2 | 1.4
CC(C)n1c(CCC(=O)O)ccc1-c1ccccc1 | 1.05 | 1 | 1.48 | -4.8 | 13.9
CCCOc1ccc2c3c(c(=O)oc2c1OCCC)CCCC3 | -2.12 | 0.8 | 0.378 | 55.8* | -4.7
CCc1cc2c(-c3ccccc3)cc(=O)oc2c(CN2CCOCC2)c1O | -8.72* | 1.3 | 0.477 | 17.8 | -5.7
c1ccc(N2CCN(c3ccccc3)C2c2cccnc2)cc1 | -2.12 | · | -1.44 | 20.0 | 10.8
CCCSC1=C(C#N)C(c2ccc(Cl)cc2Cl)CC(=O)N1 (stereo not given) | -0.0944 | 1.1 | -0.0621 | 36.7* | -2.1
COc1ccc(C(=O)Nc2oc(-c3ccccc3)c(-c3ccccc3)c2C#N)cc1 | -6.99* | 1.4 | 0.889 | 22.0 | -17.1
CCOC(=O)Cn1cc(C=O)c2ccccc21 | 1.11 | 0.9 | -10.2* | 0.8 | 42.1*
CC1(C)CC(=O)c2sc(NC(=O)C3CC3)nc2C1 | · | 1 | -1.14 | 36.1* | 4.8
Cc1ccc(NC(=O)CC2S/C(=N/c3nccs3)N(C)C2=O)c(C)c1 (stereo not given) | 0.376 | 0.9 | -0.922 | 31.6* | 2.4
COc1ccccc1NC(=S)NNC(=O)c1nn(C)c(C)c1Cl | 0.686 | 2.1* | -0.322 | 4.2 | -5.1
CC1CCCc2sc3nc(NCc4ccco4)n4ncnc4c3c21 (stereo not given) | -1.34 | · | 1.03 | 57.0* | -1.0
Clc1ccc(C(c2nnnn2C2CCCC2)N2CCN(Cc3ccncc3)CC2)cc1 (stereo not given) | · | 1.3 | -0.0131 | 4.7 | 11.0
O=S(=O)(c1ccc(Br)s1)N1CCN(c2ncccn2)CC1 | 0.169 | 0.9 | 0.66 | 7.5 | -0.6
CCc1nnc(NC(=O)CSc2nnc(C3CCCCC3)n2-c2cccc(Cl)c2)s1 | -4.33* | · | -0.364 | 7.2 | -2.3
O=P(CCCCCCCCCP(=O)(c1ccccc1)c1ccccc1)(c1ccccc1)c1ccccc1 | -9.56* | · | 2.91* | 3.0 | 12.0
O=C(CSc1cccs1)Nc1ccc2ccccc2c1 | -5.29* | 1 | 0.0122 | -0.1 | -12.8
CCOC(=O)c1c(NC(=O)CSc2nnc(CNC(=O)c3ccco3)n2C)sc2c1CCC2 | -0.539 | 1.4 | 0.423 | 26.1 | -1.7
COc1ccc(N2CC(C)Cn3c2nc2c3c(=O)n(Cc3ccc(F)cc3)c(=O)n2C)c(OC)c1 (stereo not given) | -4.67* | 1.4 | -0.193 | 17.4 | -8.2
NC(=O)CC(c1ccccc1)c1ccco1 (stereo not given) | 0.122 | 1 | -1.06 | -1.0 | 1.7
CCO[C@@H]1OC(C(=O)O)=C[C@H](C2CC2)[C@H]1CCCO | 0.231 | · | -0.458 | · | ·
Cc1noc(C)c1S(=O)(=O)N(CC(=O)O)c1ccc2c(c1)OCO2 | 0.067 | 0.9 | 0.0385 | 5.0 | -1.3
CN(C(=O)c1cccc(Nc2ccc(-c3ccc4c(c3)OCCO4)nn2)c1)C1CCCCC1 | -3.76* | · | 2.46 | · | ·
O=C(CSc1nc2ccccc2c(=O)n1Cc1ccco1)N1CCCCCC1 | -2.4 | 1.1 | -0.782 | 26.5 | 1.8
CCCC(=O)Nc1nc2ccc3nc(C)sc3c2s1 | 0.0118 | 0.8 | 2.69 | 18.7 | 0.9
SMILES | Cav3 T inh | PLAP activator | DAT uptake mod | PostGolgi ctrl | PostGolgi yeast
O=c1c(-c2ccc3c(c2)OCCO3)coc2cc(O)cc(O)c12 | 0.069 | 1.2 | -0.141 | 3.4 | -3.5
CCc1ccc2c(c1)/C(=N/N(C)C(=S)NC)C(=O)N2 | · | 0.9 | · | 8.2 | -2.8
Cn1c(=O)c2c(nc(CN3CCN(C(=O)c4ccco4)CC3)n2CCCc2ccccc2)n(C)c1=O | · | 1.4 | · | 31.9* | -2.7
CCc1nc(SCC(=O)c2ccc(Cl)s2)c2oc3ccccc3c2n1 | -1.26 | 0.8 | -0.986 | 22.4 | -2.5
CCn1c(SCC(=O)NNC(=O)Cc2ccccc2)nnc1-c1ccccc1 | 0.0836 | 2.4* | -0.00408 | 4.0 | 8.8
CCOc1ccc(Cl)cc1CN1CCOCC1 | -0.0615 | 0.9 | -0.0607 | 13.1 | -7.2
CN(Cc1ccc(-n2cccn2)cc1)C(=O)c1cnn2c1NC(c1ccco1)CC2C(F)(F)F (stereo not given) | -7.65* | 1.5 | 2.17 | 13.1 | 2.5
Clc1ccccc1CN(Cc1ccccc1)C(c1cccs1)c1nnnn1C1CCCC1 (stereo not given) | -0.663 | 1 | -0.833 | 0.0 | 6.7
c1ccc2c(N3CCCCCC3)nc(-c3ccncc3)nc2c1 | -0.235 | 1.7 | 1.3 | 67.8* | 26.8
NS(=O)(=O)c1cccc(NC(=O)Cn2cnc3ccccc3c2=O)c1 | 0.526 | 0.8 | -0.0274 | 3.1 | 12.9
c1ccc(-c2ccc(C3=Nn4c(Cn5nnc6ccccc65)nnc4SC3)cc2)cc1 | 0.29 | 0.9 | 0.284 | 36.2* | 4.0
NS(=O)(=O)c1ccc(Nc2nc(-c3ccc4ccccc4c3)cs2)cc1 | 0.765 | 0.9 | -0.0797 | 41.9* | -2.7
Cc1ccc(N(CC(=O)NCc2ccc(F)cc2)S(=O)(=O)c2cccs2)cc1 | -1.56 | 1 | -0.363 | 3.5 | 13.7
COC(=O)C1=CN(c2cccc(C)c2)C=C(C(=O)OC)C1c1cc(OC)c(O)c([N+](=O)[O-])c1 | -3.78 | 1.2 | 0.432 | 67.0* | -2.4
O=C(CSc1nnc(-c2ccccc2)n1Cc1ccccc1)NC1CC1 | -0.763 | 1.3 | 0.329 | -1.3 | -6.7
O=C(CN1CCN(Cc2ccccc2F)C1=O)NCCc1ccc(Cl)cc1 | -3.1 | 1.4 | 0.07 | 3.3 | -3.1
Cc1ccc(S(=O)(=O)N2CCOCC2)cc1NC(=O)COC(=O)CSc1ccc(Br)cc1C | -0.115 | 1.6 | -2.12 | 2.7 | 13.0
O=C(C1=C[C@H](C2CCCCC2)C[C@H](OCCCCO)O1)N1CCN(Cc2ccccc2)CC1 | -0.00151 | · | 0.967 | · | ·
Nc1ccc(Oc2ccc3nc(-c4ccccc4)c(-c4ccc([N+](=O)[O-])cc4)nc3c2)cc1 | 0.0617 | 1 | -0.0303 | 18.6 | 37.0*
Cc1cccc(N=C(N2CCOCC2)P(=O)(N2CCOCC2)N2CCOCC2)c1 | 1.37 | 1.6 | 0.251 | 3.3 | -0.3
C[C@@H](NCCc1ccc(O)cc1)[C@@H](O)c1ccc(O)cc1 | 0.228 | · | -0.698 | · | ·
CC(C)=CCc1c(O)ccc(C(=O)Cc2ccccc2)c1O | -0.74 | 1.1 | -0.414 | 34.0* | 6.7
Cc1nn(CC#N)c(=O)n1-c1cccc(F)c1 | 0.272 | 0.8 | 0.885 | 6.5 | -3.4
O=[N+]([O-])c1cc(Br)c(O)c(/C=N/Nc2nnnn2-c2cccc3ccccc23)c1 | -9.26* | 1.7 | -1.85 | 8.8 | -3.6
Cn1nc(C(F)(F)F)c(C#N)c1N1CCN(c2ccccc2)CC1 | -0.769 | 0.8 | 0.858 | 71.7* | 10.1
O=C(c1cc2ccccc2c(=O)o1)N1CCc2ccccc2C1 | · | 1 | · | 12.1 | -0.6
Cc1cc2c(ncn2Cc2ccccc2)c([N+](=O)[O-])c1C | -1.22 | 0.8 | -1.02 | 0.1 | 1.8
CC1(C)CC(n2c(NCCO)nc3c(c2=O)C2(CCCC2)Cc2ccccc2-3)CCO1 (stereo not given) | -4.29* | 1.5 | 1.88 | 25.6 | 4.4
